For assay [1], the target named is ATP-dependent 6-phosphofructokinase (Trypanosoma brucei brucei) (UniProt O15648). Kind of assay: qHTS Validation Assay to Find Inhibitors of T. brucei phosphofructokinase (AID 485368). Also: potency is read from the fitted curve at half-maximal effect. The procedure, abridged:
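PFK-generated ADP was measured after 45 min at room temperature using ADP-Glo. The reaction contained 0.5 mM F6P and 0.1 mM ATP.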

Assay [2] in a line: Quantitative high throughput screen for delayed death inhibitors of the malarial parasite plastid, 96 hour incubation (AID 488745). Also: nearly all actives have a fitted effect of over 70% in size. Also: potency is read from the fitted curve at half-maximal effect. The procedure, abridged: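 Decreased firefly luciferase luminescence indicates inhibited growth of reporter-integrated P. falciparum after two generations (96 h, 37 C, 5% CO2). Infected erythrocytes at 0.1% parasitemia, 2% hematocrit, in Albumax-supplemented RPMI 1640.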

Assay [3] is described as follows: Quantitative high throughput screen for delayed death inhibitors of the malarial parasite plastid, 48 hour incubation (AID 488752). Also: nearly all actives have a fitted effect of over 65% in size. Also: potency is read from the fitted curve at half-maximal effect. The procedure, abridged: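 One-generation (48 h) growth assay: a decrease in luciferase signal from an integrated reporter in P. falciparum-infected red cells (0.1% parasitemia, 2% hematocrit) after compound exposure at 37 C indicates parasite inhibition.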

Assay [4] has as its target Thioredoxin reductase 1, cytoplasmic (Rattus norvegicus) (UniProt O89049). Kind of assay: qHTS Assay for Substrates of Mammalian Selenoprotein Thioredoxin Reductase 1 (TrxR1) (AID 488772).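 Also: series mostly up to about 57 µM; a drop in NADPH fluorescence below the no-compound background marks a TrxR1 substrate.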 The procedure, abridged: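 In this dual-purpose format, potential substrates are identified from the first fluorescence read after selenite addition, not from the 8-minute delta. Rat enzyme is preincubated with NADPH and then with compound at ~22 deg C.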
Background: In qHTS, concentration-response curves come from the screen itself.

The target of assay [5] is Chromobox protein homolog 1 (Homo sapiens) (UniProt P83916). Kind of assay: qHTS Validation Assay for Inhibitors of HP1-beta Chromodomain Interactions with Methylated Histone Tails (AID 488953). Also: nearly all actives have a fitted effect of over 50% in size. Also: potency is read from the fitted curve at half-maximal effect. In short, it runs like this: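 AlphaScreen proximity signal from streptavidin donor and nickel chelate acceptor beads (final 10 ug/mL) after 30 min dark incubation. Compounds had 30 min at room temperature with preformed complex of 50 nM HP1-beta and 50 nM b-H3(1-18)K9me3 in PBS pH 7.4 with 0.01% Tween-20.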
Sequence of Chromobox protein homolog 1 (Homo sapiens) (P83916 whole entry, looked up): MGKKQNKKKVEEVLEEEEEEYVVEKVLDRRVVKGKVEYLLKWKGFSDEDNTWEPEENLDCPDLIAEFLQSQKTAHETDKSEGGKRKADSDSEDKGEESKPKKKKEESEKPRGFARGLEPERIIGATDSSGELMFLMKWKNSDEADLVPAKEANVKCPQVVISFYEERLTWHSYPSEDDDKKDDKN

The target in assay [6] is Methanococcus maripaludis chaperonin (MmCpn) (UniProt Q6LX38). Kind of assay: High-Throughput Screening for Modulators of Cytosolic Chaperonin Activity: MmCpn Primary Screen (AID 488978). In short, it runs like this:
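HTRF readout (320 nm excitation, 590/665 nm emission) of ADP generated by 50 nM MmCpn hydrolysing 30 uM ATP during 10 min at 37C; compound preincubated 5 min RT.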

In assay [7] the target is Transient receptor potential cation channel subfamily V member 1 (Homo sapiens) (UniProt Q8NER1). The assay can be described thus: HTS Assay for Compounds that Act as Enhancers of the Vanilloid Receptor 1 (AID 488979). The procedure, abridged:
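Calcium influx kinetics via Fluo-8 (480/520 nm) in TRPV1-expressing cells, 2000/well cultured overnight at 35.5C. Compound-alone read 3 min (agonist phase), followed by EC20 capsaicin challenge for 2 min (enhancer phase).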

Assay [8] concerns the target Flap endonuclease 1 (Homo sapiens) (UniProt P39748). Kind of assay: qHTS Validation Assay for the Inhibitors of Human Flap endonuclease 1 (FEN1) (AID 488816). Also: potency is read from the fitted curve at half-maximal effect. In short, it runs like this: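 qHTS format: compounds and 10 nM FEN1 incubated 15 min at room temperature before adding 50 nM substrate. Cleavage followed by reads at 0 and 15 min; normalized data fitted to a four-parameter Hill curve.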

Assay [9] addresses M-phase phosphoprotein 8 (Homo sapiens) (UniProt Q99549). Kind of assay: qHTS Validation Assay for Inhibitors for MPP8 Chromodomain Interactions with Methylated Histone Tails (AID 488949). Also: nearly all actives have a fitted effect of over 55% in size. Also: potency is read from the fitted curve at half-maximal effect. The procedure, abridged: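 Chemiluminescent proximity assay: histidine-tag capture via nickel acceptor beads, biotin peptide via streptavidin donor beads. Protein and peptide each at 50 nM, pH 7.4, with 30 min incubations at room temperature for complex formation, compound exposure and bead binding.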

Assay [10] deals with Thioredoxin reductase 1, cytoplasmic (Rattus norvegicus) (UniProt O89049). Kind of assay: qHTS Assay for Inhibitors of Mammalian Selenoprotein Thioredoxin Reductase 1 (TrxR1) (AID 488773).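 Also: drop in NADPH fluorescence over an 8 min run after selenite addition; series mostly up to about 57 µM; nearly all actives have a fitted effect of over 40% in size.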 The following applies: Potency: inhibition. In short, it runs like this:
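Inhibition is scored from the loss of NADPH fluorescence between first and last reads of an 8-min kinetic run. Selenite (400 uM) was the substrate, added after 15 min compound preincubation at room temperature.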

Molecules are shown by their SMILES. Where “and” joins values, the source holds several entries; their conditions need not be identical. Equal entries are not always repeated. Results filed as inconclusive are left out. Some compounds were tested as several samples or in several runs, with calls that do not always agree. Calls of active or inactive are those of the source. Calls follow the shape of the dose curve; as a rule, active = well fitted curve in the direction sought with a large enough effect; inconclusive = small, poorly fitted or top-dose-only effect, or another doubt; inactive = no such curve, though single readings can be large; an effect the other way counts as inactive or inconclusive.

Sequence of Transient receptor potential cation channel subfamily V member 1 (Homo sapiens) (Q8NER1 whole entry, looked up): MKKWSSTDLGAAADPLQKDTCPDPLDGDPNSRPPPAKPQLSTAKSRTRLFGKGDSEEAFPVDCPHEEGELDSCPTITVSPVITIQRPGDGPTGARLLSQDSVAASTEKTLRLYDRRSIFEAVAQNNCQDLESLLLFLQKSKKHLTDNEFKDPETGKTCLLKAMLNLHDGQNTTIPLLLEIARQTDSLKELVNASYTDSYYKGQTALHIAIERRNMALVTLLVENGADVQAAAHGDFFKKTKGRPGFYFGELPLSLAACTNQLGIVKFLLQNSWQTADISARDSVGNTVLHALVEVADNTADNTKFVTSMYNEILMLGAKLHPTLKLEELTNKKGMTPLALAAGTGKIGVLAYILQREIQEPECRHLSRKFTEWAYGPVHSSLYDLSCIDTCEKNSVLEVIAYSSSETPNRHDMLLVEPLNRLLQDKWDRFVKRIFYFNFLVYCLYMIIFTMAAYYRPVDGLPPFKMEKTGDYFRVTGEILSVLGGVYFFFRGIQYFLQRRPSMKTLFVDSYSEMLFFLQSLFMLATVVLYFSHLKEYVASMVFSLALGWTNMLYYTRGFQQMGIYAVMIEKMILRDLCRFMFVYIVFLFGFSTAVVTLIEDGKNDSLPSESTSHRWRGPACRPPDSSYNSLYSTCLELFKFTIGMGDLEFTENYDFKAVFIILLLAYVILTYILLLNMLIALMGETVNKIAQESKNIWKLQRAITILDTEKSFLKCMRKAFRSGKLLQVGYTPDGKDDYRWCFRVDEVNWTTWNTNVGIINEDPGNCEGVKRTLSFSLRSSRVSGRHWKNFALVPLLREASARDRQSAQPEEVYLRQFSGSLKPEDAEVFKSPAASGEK
Sequence of ATP-dependent 6-phosphofructokinase (Trypanosoma brucei brucei) (O15648 whole entry, looked up): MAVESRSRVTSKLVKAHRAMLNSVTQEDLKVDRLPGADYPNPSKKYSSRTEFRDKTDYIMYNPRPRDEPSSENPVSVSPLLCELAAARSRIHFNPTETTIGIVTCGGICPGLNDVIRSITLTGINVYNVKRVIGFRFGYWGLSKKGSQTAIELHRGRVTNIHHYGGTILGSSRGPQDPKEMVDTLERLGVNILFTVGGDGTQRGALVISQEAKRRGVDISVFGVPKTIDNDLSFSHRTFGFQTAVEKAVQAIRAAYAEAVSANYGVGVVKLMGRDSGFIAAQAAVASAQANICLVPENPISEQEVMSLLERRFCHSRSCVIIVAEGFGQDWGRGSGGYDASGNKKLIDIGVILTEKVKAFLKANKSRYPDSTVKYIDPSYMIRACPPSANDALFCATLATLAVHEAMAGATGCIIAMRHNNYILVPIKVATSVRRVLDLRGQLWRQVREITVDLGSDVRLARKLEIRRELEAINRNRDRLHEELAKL
Sequence of Thioredoxin reductase 1, cytoplasmic (Rattus norvegicus) (O89049 whole entry, looked up): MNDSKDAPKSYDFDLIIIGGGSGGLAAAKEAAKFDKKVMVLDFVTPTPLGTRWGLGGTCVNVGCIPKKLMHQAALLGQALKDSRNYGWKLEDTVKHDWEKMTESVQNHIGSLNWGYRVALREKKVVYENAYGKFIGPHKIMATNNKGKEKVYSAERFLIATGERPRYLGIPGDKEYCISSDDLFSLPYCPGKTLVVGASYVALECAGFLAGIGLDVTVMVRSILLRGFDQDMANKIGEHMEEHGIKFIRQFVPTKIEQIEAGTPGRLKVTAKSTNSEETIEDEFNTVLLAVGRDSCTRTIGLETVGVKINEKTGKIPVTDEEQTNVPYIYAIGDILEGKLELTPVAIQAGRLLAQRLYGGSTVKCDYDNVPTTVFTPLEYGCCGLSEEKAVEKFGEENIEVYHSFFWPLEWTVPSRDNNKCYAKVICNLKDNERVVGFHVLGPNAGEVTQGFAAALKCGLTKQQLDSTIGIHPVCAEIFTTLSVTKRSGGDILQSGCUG
Sequence of Flap endonuclease 1 (Homo sapiens) (P39748 whole entry, looked up): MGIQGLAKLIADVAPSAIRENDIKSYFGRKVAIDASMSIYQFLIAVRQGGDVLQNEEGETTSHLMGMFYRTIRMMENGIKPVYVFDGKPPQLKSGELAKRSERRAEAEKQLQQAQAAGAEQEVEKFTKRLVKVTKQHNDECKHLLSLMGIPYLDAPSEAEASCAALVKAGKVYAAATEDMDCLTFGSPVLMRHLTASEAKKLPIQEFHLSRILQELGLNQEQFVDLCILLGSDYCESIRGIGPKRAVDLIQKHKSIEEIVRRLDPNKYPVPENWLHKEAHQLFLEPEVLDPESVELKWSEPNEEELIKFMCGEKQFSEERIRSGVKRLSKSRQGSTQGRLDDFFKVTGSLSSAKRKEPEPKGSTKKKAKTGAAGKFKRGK
Sequence of Methanococcus maripaludis chaperonin (MmCpn) (Q6LX38 1-543): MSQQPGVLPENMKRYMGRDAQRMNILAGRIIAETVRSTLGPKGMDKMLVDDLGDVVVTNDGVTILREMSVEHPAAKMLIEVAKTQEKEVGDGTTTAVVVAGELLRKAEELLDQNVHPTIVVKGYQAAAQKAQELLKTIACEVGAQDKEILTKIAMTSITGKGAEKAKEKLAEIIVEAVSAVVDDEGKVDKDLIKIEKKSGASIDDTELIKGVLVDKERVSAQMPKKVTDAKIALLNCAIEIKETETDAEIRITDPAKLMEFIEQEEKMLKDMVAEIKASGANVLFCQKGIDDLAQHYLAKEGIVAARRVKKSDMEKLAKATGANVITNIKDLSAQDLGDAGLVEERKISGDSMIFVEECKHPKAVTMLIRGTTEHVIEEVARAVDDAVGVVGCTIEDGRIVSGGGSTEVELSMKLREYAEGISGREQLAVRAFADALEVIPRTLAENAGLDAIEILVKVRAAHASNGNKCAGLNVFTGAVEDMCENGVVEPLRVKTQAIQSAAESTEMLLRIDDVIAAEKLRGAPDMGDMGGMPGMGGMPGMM
Sequence of M-phase phosphoprotein 8 (Homo sapiens) (Q99549 whole entry, looked up): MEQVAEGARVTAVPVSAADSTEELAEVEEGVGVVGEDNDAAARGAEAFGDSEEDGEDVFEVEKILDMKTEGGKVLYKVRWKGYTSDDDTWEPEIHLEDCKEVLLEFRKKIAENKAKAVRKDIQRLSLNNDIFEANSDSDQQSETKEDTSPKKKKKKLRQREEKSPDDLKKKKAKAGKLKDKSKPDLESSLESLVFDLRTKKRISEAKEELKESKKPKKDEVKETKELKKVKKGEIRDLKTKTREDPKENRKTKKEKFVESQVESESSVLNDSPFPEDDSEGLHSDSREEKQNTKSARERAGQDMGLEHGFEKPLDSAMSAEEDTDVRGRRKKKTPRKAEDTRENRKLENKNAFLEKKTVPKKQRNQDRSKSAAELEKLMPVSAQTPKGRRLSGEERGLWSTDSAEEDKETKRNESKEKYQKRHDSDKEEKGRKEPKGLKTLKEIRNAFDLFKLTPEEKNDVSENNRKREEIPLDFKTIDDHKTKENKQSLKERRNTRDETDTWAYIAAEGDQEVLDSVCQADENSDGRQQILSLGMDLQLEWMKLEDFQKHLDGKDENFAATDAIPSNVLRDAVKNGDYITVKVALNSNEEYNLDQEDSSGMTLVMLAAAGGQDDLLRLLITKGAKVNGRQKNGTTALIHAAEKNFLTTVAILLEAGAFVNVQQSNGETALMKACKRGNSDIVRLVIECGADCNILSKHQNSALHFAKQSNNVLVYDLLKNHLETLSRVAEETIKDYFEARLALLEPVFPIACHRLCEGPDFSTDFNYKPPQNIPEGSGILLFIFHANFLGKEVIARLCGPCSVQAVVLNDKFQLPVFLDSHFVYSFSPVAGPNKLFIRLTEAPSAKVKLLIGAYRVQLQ

For `Nc1nc2ccc(Cl)cc2c2nc(-c3ccco3)nn12`, the Potency entry in assay [1], in assay [2], in assay [3] and in assay [5] was “inactive” each time. The compound was called inactive in [4], in [6] and in assay [7].
On to `NC(=O)c1ccccc1`, for which the Potency result in assay [1], in assay [2], in [3], in assay [8], in assay [9] and in [5] was “inactive” each time. Besides, the outcome in assay [6] and in [7] was inactive.
On to `COc1cc(/C=C(\C#N)C(=O)c2ccc(O)c(O)c2)cc(I)c1O`, for which the Potency in assay [1] is 6.01 µM (active); in assay [8] it was 0.844 µM (active); in assay [9], 8.91 µM (active) and 8.44 µM (active); in assay [5] it was 10 µM (active). For the same compound, the Potency entry in [2] and in [3] was “inactive” throughout. Besides, the compound was called inactive in [4], in assay [6] and in assay [7].
As for `CC1=C(C(=O)O)N2C(=O)[C@@H](NC(=O)C(N)C3=CCC=CC3)[C@H]2SC1` (stereo partly specified), the Potency result in [1], in assay [2], in assay [3], in assay [10], in [9] and in [5] was “inactive” in each case. Besides, the compound was called inactive in assay [4], in assay [6] and in assay [7].
For `Cc1ccc2c(c1)C(N1CCN(C)CC1)=Nc1cccnc1N2`, the Potency result in [1], in [2], in assay [3], in [8] and in [9] was “inactive” throughout. Moreover, the call in assay [4], in [6] and in assay [7] was inactive.
Consider `CC(C)(C)c1cc(/C=C(\C#N)C(N)=S)cc(C(C)(C)C)c1O`, for which the Potency entry in assay [1] and in [8] was “inactive” throughout. The Potency in assay [2] is 9.28 µM (active); in assay [3] it was 8.28 µM (active); in assay [9] it was 11.2 µM (active); in assay [5], 11.2 µM (active). The outcome in assay [6] and in [7] was inactive.
Take `NC1C=CC=C(C(=O)O)C1` (stereo unspecified): the Potency result in assay [1], in assay [2], in assay [3], in [8], in [9] and in assay [5] was “inactive” throughout. Besides, the call in [4], in [6] and in assay [7] was inactive.
For the compound `O=C1OC(=O)C2C3CCC(O3)C12` (stereo unspecified), the Potency result in [1], in [2], in assay [3], in assay [8], in [9] and in [5] was “inactive” throughout. For the same compound, the outcome in assay [4], in assay [6] and in assay [7] was inactive.
Consider `O=C(O)CCC(=O)N1CCCC1C(=O)O` (stereo unspecified), for which the Potency entry in assay [1], in assay [2], in [10], in [8], in [9] and in [5] was “inactive” throughout. Moreover, the outcome in assay [4], in [6] and in [7] was inactive.
Regarding `N#CC(C#N)=C(N)/C(C#N)=C/c1ccc(O)cc1`, the Potency result in assay [1], in assay [2], in assay [3], in assay [8] and in assay [9] was “inactive” each time. Moreover, the call in [4] and in assay [6] was inactive.
Turning to `O=S(=O)(c1cccc2c(Cl)cccc12)N1CCCNCC1`, the Potency result in [1], in [2], in assay [3], in assay [8], in assay [9] and in assay [5] was “inactive” each time. In addition, the result in assay [4] and in assay [6] was inactive.
On to `C=CC1(C)CC(=O)C2(O)C(C)(O1)C(OC(C)=O)C(O)C1C(C)(C)CCC(O)C12C` (stereo unspecified), for which the Potency entry in [1], in [2], in assay [3], in [10], in assay [8] and in assay [9] was “inactive” throughout. For the same compound, in assay [5], the Potency entry was “inactive”. Further, the compound was classed as inactive in assay [6] and in assay [7].
As to `Cc1nc(N=Nc2cc(S(=O)(=O)O)c3cc([N+](=O)[O-])cc(S(=O)(=O)O)c3c2)c(COP(=O)(O)O)c(C=O)c1O`, the Potency in [1] is 7.57 µM (active); in [8], 23.8 µM (active); in assay [9], 10 µM (active); in assay [5], 28.2 µM (active). The Potency entry in [2] and in assay [3] was “inactive” each time. The compound was classed as inactive in assay [4], in assay [6] and in [7].
On to `COc1ccc2c(c1)c(CC(=O)O)c(C)n2Cc1ccc(Cl)cc1`, for which the Potency entry in assay [1] and in assay [8] was “inactive” in each case. In addition, the Potency in assay [2] is 10.4 µM (active); in [5] it was 0.0067 µM (active). Besides, the result in [4], in assay [6] and in assay [7] was inactive.
Consider `CNCCNS(=O)(=O)c1cccc2cnccc12`, for which the Potency result in assay [1], in assay [2], in [3], in assay [8], in assay [9] and in assay [5] was “inactive” each time. The result in assay [6] and in assay [7] was inactive.
As to `O=c1[nH]c(=O)c2nc3ccccc3nc2[nH]1`, the Potency entry in assay [1], in assay [2], in assay [3], in assay [9] and in [5] was “inactive” throughout. The compound was called inactive in assay [4], in assay [6] and in assay [7].
For `CCCC[C@@]1(C2CCCC2)Cc2cc(OCC(=O)O)c(Cl)c(Cl)c2C1=O`, the Potency result in assay [1], in assay [2], in assay [10], in assay [8], in [9] and in [5] was “inactive” throughout. Also, the outcome in assay [6] and in [7] was inactive.
In the case of `CC(C)Cn1c(=O)n(C)c(=O)c2[nH]cnc21`, the Potency entry in [1], in assay [2], in assay [3], in assay [10], in assay [8] and in assay [9] was “inactive” in each case. Besides, the Potency entry in assay [5] is “inactive”. Further, the compound was classed as inactive in [6] and in assay [7].
Regarding `CC(=O)C(C)=O`, the Potency result in assay [1], in [2], in [3] and in assay [8] was “inactive” each time. Besides, the outcome in assay [4], in [6] and in assay [7] was inactive.
Turning to `CCCCCCCCCCCCCCSCC(=O)O`, the Potency result in assay [1], in [2], in [3] and in [8] was “inactive” in each case. For the same compound, the call in [4], in [6] and in assay [7] was inactive. For the same compound, the Potency in [9] is 31.6 µM (active) and inactive; in assay [5], 50.1 µM (active).
As to `CN1CCC2(CCN3CCc4c(oc5ccccc45)C3C2)N(C)C1=O` (stereo unspecified), the Potency entry in assay [1], in [2], in [3], in [10], in [9] and in assay [5] was “inactive” each time. Moreover, the compound was classed as inactive in assay [4], in [6] and in [7].
Take `CCCCOC(=O)NS(=O)(=O)c1sc(CC(C)C)cc1-c1ccc(Cn2c(CC)nc3c(C)cc(C)nc32)cc1`: the Potency result in [1], in assay [2], in assay [10], in [8], in assay [9] and in assay [5] was “inactive” each time. Also, the compound was called inactive in assay [6] and in assay [7].
Regarding `CN(C)S(=O)(=O)c1ccc2c(c1)/C(=C/c1cc3c([nH]1)CCCC3)C(=O)N2`, the Potency result in assay [1] and in assay [8] was “inactive” throughout. For the same compound, the Potency in [2] is 3.7 µM (active); in assay [9] it was 17.8 µM (active) and inactive. The compound was called inactive in assay [4] and in assay [6].
Take `C#CCn1c(=O)c2c(ncn2C)n(C)c1=O`: the Potency entry in [1], in [2], in assay [3], in [10], in assay [8] and in assay [9] was “inactive” throughout. Further, the Potency entry in assay [5] is “inactive”. Besides, the compound was classed as inactive in assay [6] and in assay [7].
As to `Cn1ccnc1`, the Potency entry in [1], in assay [2], in assay [3], in [10], in assay [9] and in assay [5] was “inactive” each time. Besides, the call in [6] and in assay [7] was inactive.
`N[C@H]1CONC1=O`: the Potency result in [1], in assay [2], in [3], in [10], in assay [8] and in assay [9] was “inactive” in each case. The Potency result in assay [5] is “inactive”. Further, the result in [6] and in [7] was inactive.
In the case of `CC(C)NC[C@H](O)COc1ccc(CC(N)=O)cc1`, the Potency result in assay [1], in assay [2], in assay [3] and in assay [5] was “inactive” in each case. In addition, the outcome in assay [4], in [6] and in assay [7] was inactive.
